This is an account of results in PubChem BioAssay.

Assay [1] has as its target Cell division control protein 42 homolog (Homo sapiens) (UniProt P60953). As to the kind of experiment: inhibition of fluorescent GTP binding to constitutively active Cdc42 – biochemical, multiplex bead flow cytometry, Bodipy-FL-GTP, dose response (AID 1333;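 active = fitted half-maximal concentration within the tested dose range, moderate curve steepness, a statistically real signal drop, and little compound fluorescence or tag-binding interference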).
For assay [2] the target is unchanged. Kind of assay: inhibition of fluorescent GTP binding to wildtype Cdc42 – biochemical, multiplex bead flow cytometry, Bodipy-FL-GTP, dose response (AID 1334;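 active = fitted half-maximal concentration within the tested range, moderate curve steepness, significant signal drop, and little compound fluorescence or bead-linkage interference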). As to conditions: bead-based flow cytometry, Bodipy-FL-GTP binding to GST-Cdc42; at 100 µM (top of the series) unless noted. Background: In flow cytometry, cells or beads pass a laser one at a time.
The target of assay [3] is GTPase HRas (Homo sapiens) (UniProt P01112). Kind of assay: Ras wt fluorescent GTP loading blockade – biochemical, wildtype, multiplex bead flow cytometry, dose response (AID 1335). Particulars: bead-based flow cytometry, Bodipy-GTP binding to GST-Ras; at 100 µM (top of the series) unless noted.
GTPase HRas (Homo sapiens), sequence (P01112 whole entry, looked up): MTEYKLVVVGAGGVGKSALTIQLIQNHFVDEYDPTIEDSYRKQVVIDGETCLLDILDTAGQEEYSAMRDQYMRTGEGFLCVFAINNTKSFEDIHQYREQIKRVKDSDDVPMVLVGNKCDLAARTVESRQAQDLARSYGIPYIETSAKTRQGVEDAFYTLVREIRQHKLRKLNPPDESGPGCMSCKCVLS
Assay [4] deals with Ras-related protein Rab-7a (dog), GTP binding. As to the kind of experiment: blockers of fluorescent GTP binding to Rab7 – biochemical, wildtype, multiplex bead flow cytometry, dose response (AID 1336; call rule not given here).
Assay [5] concerns the target Ras-related C3 botulinum toxin substrate 1 (Homo sapiens) (UniProt P63000). Kind of assay: inhibition of wildtype Rac1 nucleotide loading – biochemical, multiplex bead flow cytometry, dose response (AID 1340;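 active = dose curve with midpoint inside tested range, moderate steepness, plateau gap beyond fit error, low compound glow and bead-link interference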). As to conditions: GST-Rac1 beads, Bodipy-FL-GTP binding; at 100 µM (top of the series) unless noted.
Assay [6] concerns the target GTPase HRas (Homo sapiens) (UniProt P01112). As to the kind of experiment: blockade of GTP loading onto mutant Ras – biochemical, activated mutant, multiplex bead flow cytometry, dose response (AID 1341;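 active = dose-response curve with midpoint inside the tested range, moderate steepness, significant amplitude and little compound fluorescence or bead-attachment interference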;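 note: GST-tagged constitutively activated Ras mutant immobilized on beads and multiplexed with other GTPases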).

For part of these data: Results with a measured potency or affinity are listed apart. The source made the active and inactive calls.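 Rule for the calls, unless noted: active = fitted half-maximal concentration within 10 nM to 100 µM, steepness 0.5 to 2, significant signal drop, low assay interference; inactive = the rest.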

Cell division control protein 42 homolog (Homo sapiens), sequence (P60953 whole entry, looked up): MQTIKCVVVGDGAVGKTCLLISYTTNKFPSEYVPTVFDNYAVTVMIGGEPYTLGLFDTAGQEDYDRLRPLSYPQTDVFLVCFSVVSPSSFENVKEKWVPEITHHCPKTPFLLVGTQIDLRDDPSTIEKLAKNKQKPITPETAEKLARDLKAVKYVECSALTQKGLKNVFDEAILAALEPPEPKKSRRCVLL

In the case of `S=C(NCCc1ccccc1)NC1CC1`, the compound was called inactive in assay [1], in assay [4] and in assay [6]. In addition, the fluorescence, percent of control (lower = inhibition) in assay [2] was found to be 36.3%. In assay [3], the GTP binding, percent of control amounted to 79.2%. In assay [5], the GTP binding signal, raw median fluorescence (lower = inhibition) (MCF (arbitrary fluorescence units)) is 253.
In the case of `Cc1ccc(S(=O)(=O)N2CC3(C)CN(S(=O)(=O)c4ccc(C)cc4)CC(C)(C2)C3O)cc1` (stereo unspecified), the result in assay [1], in assay [4] and in assay [6] was inactive. Besides, the fluorescence, percent of control (lower = inhibition) in assay [2] came out at 50%. In assay [3], the GTP binding, percent of control was 61.9%. Besides, in assay [5], the GTP binding signal, raw median fluorescence (lower = inhibition) (MCF (arbitrary fluorescence units)) was 204.
As to `CCOC(=O)c1c(-c2ccccc2)csc1NC(=O)/C(C#N)=C/c1ccc(O)c(OC)c1`, the call in assay [1], in assay [4] and in assay [6] was inactive. For the same compound, the fluorescence, percent of control (lower = inhibition) in assay [2] came to 79.7%. In assay [3], this compound had a GTP binding, percent of control of 85%. This compound gave a GTP binding signal, raw median fluorescence (lower = inhibition) (MCF (arbitrary fluorescence units)) in assay [5] of 233.
With `Cc1cc(OCCSc2nc3ccccc3n2CC(=O)O)ccc1Cl`, the result in assay [1], in assay [4] and in assay [6] was inactive. In assay [2], the fluorescence, percent of control (lower = inhibition) came to 58.4%. Also, the GTP binding, percent of control in assay [3] was 85.5%. Also, the GTP binding signal, raw median fluorescence (lower = inhibition) (MCF (arbitrary fluorescence units)) in assay [5] came to 29.6.
Turning to `COc1ccc(N/C=C/c2nc(SC)nnc2C)cc1`, the outcome in assay [1], in assay [4] and in assay [6] was inactive. Also, the fluorescence, percent of control (lower = inhibition) in assay [2] was found to be 31.3%. For the same compound, the GTP binding, percent of control in assay [3] was determined as 72.4%. The compound also yielded a GTP binding signal, raw median fluorescence (lower = inhibition) (MCF (arbitrary fluorescence units)) in assay [5] of 183.
With `COc1ccc2cc(C)c3nnc(SCc4cccnc4)n3c2c1`, the outcome in assay [1], in assay [4] and in assay [6] was inactive. Besides, the fluorescence, percent of control (lower = inhibition) in assay [2] was 32.1%. For the same compound, the GTP binding, percent of control in assay [3] turned out to be 76.7%. In assay [5], this compound came in with a GTP binding signal, raw median fluorescence (lower = inhibition) (MCF (arbitrary fluorescence units)) of 221.
In the case of `Clc1cccc(Cl)c1/C=N\Nc1nccs1`, the call in assay [1], in assay [4] and in assay [6] was inactive. Further, in assay [2], the fluorescence, percent of control (lower = inhibition) came to 96.7%. In addition, in assay [3], the GTP binding, percent of control worked out at 151%. Moreover, the GTP binding signal, raw median fluorescence (lower = inhibition) (MCF (arbitrary fluorescence units)) in assay [5] came out at 190.
With `O=C(CCc1ccccn1)N1CCCC(CNS(=O)(=O)c2cccs2)C1` (stereo unspecified), the result in assay [1], in assay [4] and in assay [6] was inactive. Further, the fluorescence, percent of control (lower = inhibition) in assay [2] turned out to be 36.9%. The compound also displayed a GTP binding, percent of control in assay [3] of 82.7%. The GTP binding signal, raw median fluorescence (lower = inhibition) (MCF (arbitrary fluorescence units)) in assay [5] was determined as 279.
In the case of `Cc1cc(C)n(Cc2n[nH]c(=S)n2Cc2ccccc2)n1`, the outcome in assay [1], in assay [4] and in assay [6] was inactive. Moreover, in assay [2], the fluorescence, percent of control (lower = inhibition) was determined as 106%. The compound further displayed a GTP binding, percent of control in assay [3] of 189%. The same compound had a GTP binding signal, raw median fluorescence (lower = inhibition) (MCF (arbitrary fluorescence units)) in assay [5] of 198.
For `Oc1ccc(/C=N/NC(=S)N/N=C/c2ccc(O)cc2)cc1`, the call in assay [1], in assay [4] and in assay [6] was inactive. Further, the fluorescence, percent of control (lower = inhibition) in assay [2] turned out to be 45%. The compound further displayed a GTP binding, percent of control in assay [3] of 88.4%. This compound came in with a GTP binding signal, raw median fluorescence (lower = inhibition) (MCF (arbitrary fluorescence units)) in assay [5] of 177.
As to `CC1(C)Cc2c(sc(NC(=O)c3ccc(Br)o3)c2C#N)CO1`, the call in assay [1], in assay [4] and in assay [6] was inactive. The fluorescence, percent of control (lower = inhibition) in assay [2] worked out at 49.4%. In assay [3], this compound registered a GTP binding, percent of control of 62.3%. In assay [5], this compound registered a GTP binding signal, raw median fluorescence (lower = inhibition) (MCF (arbitrary fluorescence units)) of 212.
`Cc1c(C(=O)N/N=C/c2ccc(O)c(Br)c2)sc(N)c1C#N`: the compound was called inactive in assay [1], in assay [4] and in assay [6]. In addition, the fluorescence, percent of control (lower = inhibition) in assay [2] stood at 27.1%. The GTP binding, percent of control in assay [3] is 64.7%. For the same compound, in assay [5], the GTP binding signal, raw median fluorescence (lower = inhibition) (MCF (arbitrary fluorescence units)) was determined as 151.
In the case of `Cc1nnc(SCCN2CCOCC2)c2nn(-c3ccccc3F)c(C)c12`, the result in assay [1], in assay [4] and in assay [6] was inactive. In assay [2], the fluorescence, percent of control (lower = inhibition) stood at 48.5%. Moreover, the GTP binding, percent of control in assay [3] turned out to be 61.1%. Also, the GTP binding signal, raw median fluorescence (lower = inhibition) (MCF (arbitrary fluorescence units)) in assay [5] was determined as 196.
Regarding `CCOc1ccc2ccccc2c1/C=N/n1cncn1`, the call in assay [1], in assay [4] and in assay [6] was inactive. For the same compound, the fluorescence, percent of control (lower = inhibition) in assay [2] came to 86.7%. Also, the GTP binding, percent of control in assay [3] stood at 156%. This compound also had a GTP binding signal, raw median fluorescence (lower = inhibition) (MCF (arbitrary fluorescence units)) in assay [5] of 179.
On to `N#Cc1c(=O)c2nc(NCc3ccccc3)ncc2n2ccccc12`, for which the result in assay [1], in assay [4] and in assay [6] was inactive. In addition, the fluorescence, percent of control (lower = inhibition) in assay [2] turned out to be 41.3%. The GTP binding, percent of control in assay [3] was 48.1%. For the same compound, the GTP binding signal, raw median fluorescence (lower = inhibition) (MCF (arbitrary fluorescence units)) in assay [5] worked out at 0.
Turning to `Cc1cccc(CNc2ncccc2C(=O)O)c1`, the outcome in assay [1], in assay [4] and in assay [6] was inactive. Also, the fluorescence, percent of control (lower = inhibition) in assay [2] was determined as 61.9%. This compound also gave a GTP binding, percent of control in assay [3] of 224%. Moreover, the GTP binding signal, raw median fluorescence (lower = inhibition) (MCF (arbitrary fluorescence units)) in assay [5] worked out at 57.
